# A selection: hits, their analogues and other compounds. The true share with any hit is near 3.2%.
# RE007 growth inh – qHTS Assay for Inhibitors of the HIV-1 protein Vpr | S. pombe RE007 Vpr strain, BacTiter-Glo ATP luminescence, 24 h | Potency, µM (titrated, usually from 92.2 µM), inactives show at the top dose activity change, negative = less growth, hits mostly inhibitors | AID 651644, 2012 | 0.21% of 360,000 active; active = well fitted falling curve with a large enough effect; inconclusive = small, poorly fitted or top-dose-only effect; inactive = no such curve, though single readings can be large or run the other way; note: nearly all actives have a fitted effect of over 50% in size
#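 Fission yeast strain RE007, carrying one chromosomally integrated HIV-1 vpr copy, was seeded at OD 0.01 in PMG+AL medium with 23 nL pinned compound. After 24 h at 30 °C and 99% humidity, viability was read by BacTiter-Glo luminescence.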
# AmpC inh detg – qHTS Inhibitors of AmpC Beta-Lactamase (assay with detergent); P00811; AmpC hydrolysis of nitrocefin, absorbance 480 nm, 0.01% Triton; Potency, µM (highest dose often 114 µM), without a hit: top-dose activity change, negative = inhibition, actives largely listed as inhibitors; 0.041% of 370,000 active;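 note: 0% = no-compound wells and -100% = no-enzyme wells; nearly all actives have a fitted effect of over 25% in size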
# Target sequence (P00811 whole entry, looked up): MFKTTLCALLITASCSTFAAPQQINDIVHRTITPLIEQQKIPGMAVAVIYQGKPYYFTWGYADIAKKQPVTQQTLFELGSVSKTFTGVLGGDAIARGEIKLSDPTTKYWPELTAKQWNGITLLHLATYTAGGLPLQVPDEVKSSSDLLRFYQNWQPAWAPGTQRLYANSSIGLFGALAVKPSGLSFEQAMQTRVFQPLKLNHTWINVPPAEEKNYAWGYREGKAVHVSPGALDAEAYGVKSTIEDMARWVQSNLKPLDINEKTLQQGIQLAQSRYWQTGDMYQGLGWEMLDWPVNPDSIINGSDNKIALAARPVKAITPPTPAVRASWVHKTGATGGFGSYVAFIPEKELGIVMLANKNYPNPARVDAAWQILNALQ
#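 20 mM phosphate pH 7.0 + 0.01% (detergent screen) or 0.0001% Triton X-100; 5.3 nM AmpC reagent; cpd preinc 15 min RT; nitrocefin (800 uM stock) to start; A480 q20 s × 4 min; Activity was normalised to no-enzyme and no-compound control wells.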
# Sm TGR inh – qHTS Assay for the Inhibitors of Schistosoma Mansoni Peroxiredoxins; Potency, µM (series often up to 114 µM), inactives show top-dose activity change, negative = inhibition, hits mostly inhibitors; AID 485364, 2010; Schistosoma mansoni thioredoxin glutathione reductase (TGR), Q962Y6; 3% of 360,000 active; purified TGR, DTNB reduction, TNB absorbance 405 nm; note: nearly all actives have a fitted effect of over 60% in size
#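 Kinetic colorimetric format: TGR-catalysed, NADPH-driven DTNB reduction monitored via TNB absorbance. Enzyme dispensed at 20 nM; compound exposure 15 min at room temperature before reaction start.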
# AMA1 RON2 block – qHTS for Inhibitors of AMA1-RON; Towards Development of Antimalarial Drug Lead: Primary Screen | Plasmodium falciparum AMA1 (3D7) - RON2 peptide interaction | AlphaScreen AMA1-biotinylated RON2 peptide binding | Potency, µM (series often up to 58.2 µM), inactives show at the top dose activity change, negative = inhibition, actives largely listed as inhibitors | 0.2% of 360,000 active | AID 720542, 2013;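 note: 0% = vehicle wells and -100% = peptide control; nearly all actives have a fitted effect of over 45% in size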
#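 AMA1 (3D7) with his tag at 25 nM final met compounds first, then biotinylated RON2 peptide at 25 nM; detection used donor plus acceptor beads, 10 µg/mL apiece, read by AlphaScreen after 30 min at room temperature.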
# AmpC no deterg – qHTS Inhibitors of AmpC Beta-Lactamase (assay without detergent) | P00811 | 0.52% of 330,000 active | Potency, µM (top dose mostly 57.1 µM), inactives show at the top dose activity change, negative = inhibition, actives largely listed as inhibitors | AmpC nitrocefin hydrolysis, absorbance 480 nm, 0.0001% Triton;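 note: plate controls were no compound for no effect and no enzyme for full effect; nearly all actives have a fitted effect of over 20% in size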
#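 AmpC (5.3 nM in the dispensed reagent) in 20 mM phosphate pH 7.0 with 0.01% (detergent screen) or 0.0001% Triton X-100 was preincubated with compounds for 15 min at room temperature. Nitrocefin was then added from an 800 uM solution, and hydrolysis was followed at 480 nm.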
# * = called active by the depositor; u = inconclusive; x = no result shown; [ ] = another dose, or the depositor's remark. Unless noted, calls come from the whole dose curve; as a rule, active = well fitted curve in the direction sought with a large enough effect; inconclusive = small, poorly fitted or top-dose-only effect, or another doubt; inactive = no such curve, though single readings can be large; an effect the other way counts as inactive or inconclusive. Unless noted, % is set by controls: 0 for no effect and ±100 for the full control effect; potency is the fitted concentration of half-maximal effect.
SMILES,RE007 growth inh,AmpC inh detg,Sm TGR inh,AMA1 RON2 block,AmpC no deterg
COc1ccccc1N1CCN(C2CC(=O)N(c3cccc(Br)c3)C2=O)CC1 (centres undefined),u,-4%,45µM*,0%,52%
COc1ccc(Cl)cc1NC(=O)c1c(NCc2ccc(C)o2)sc2c1CCCCC2,x,3%,3.5µM*,x,x
COc1ccc(-n2nc(C(=O)Nc3cc(C)ccn3)c3c4ccccc4n(C)c3c2=O)cc1Cl,x,4%,-1%,x,x
C=CCC1(CC=C)CCCN1C(=O)CC1C(=O)NCCN1Cc1cccc(OC)c1 (centres undefined),-10%,2%,u,25%,128%
Cc1cccc(CN2CCc3c([nH]c4ccccc34)C2)c1,-21%,1%,-25%,u,-25%
COc1ccc(NC(=O)/C=C/c2ccco2)cn1,2%,-7%,8.9µM*,-3%,-24%
CCn1c(SCC(=O)NCc2ccco2)nnc1C1CCCC1,-14%,6%,40µM*,7%,-5%
Cc1occc1C(=O)NCc1ccccc1,-8%,-16%,u,-2%,-22%
Cn1c(SCC(=O)N2CCCC2)nc2cccnc21,23%,5%,40µM*,2%,138%
CCS(=O)(=O)c1ncc(Cl)c(C(=O)NCc2ccccc2)n1,x,-2%,32µM*,x,x
O=C(/C=C\c1ccco1)c1ccc(NC(=O)c2ccco2)cc1,-20%,2%,4µM*,-2%,6.3µM*
CCN(CC)c1ccc(CNc2ccc3c(c2)ncn3CC)cc1,-10%,-4%,u,u,16%
O=C(/C=C/c1ccc(O)c(O)c1)OCCc1ccccc1,0%[18.4 µM],x,x,1%,x
CC(=O)OCC1=C(C(=O)O)N2C(=O)C(NC(=O)Cn3nc(C(F)F)c(Cl)c3C)C2SC1 (centres undefined),5%,0%,22µM*,23%,-15%
CCNc1oc(-c2ccc(OC)cc2)nc1S(=O)(=O)c1ccc(Br)cc1,-8%,3%,-29%,-7%,-49%
O=C(NC(=S)Nc1cnc2ccccc2c1)c1ccccc1,-11%,-2%,u,54%,-35%
CNC(=O)c1c(NC(=O)/C=C/c2ccccc2)sc2c1CCC2,x,7%,35µM*,x,x
CC(Sc1oc(-c2cccs2)nc1S(=O)(=O)c1ccccc1)c1ccccc1 (centres undefined),x,11%,-7%,x,x
Cc1cc(C(=O)CSc2nnnn2C)c(C)n1-c1ccc2c(c1)OCCO2,2%,3%,35µM*,-22%,-10%
CCOC(=O)c1sc(NS(=O)(=O)c2ccccc2)nc1C,8%,-9%,-28%,-3%,-12%
C#CCNC(=O)C1=C[C@H](C)C[C@H](OCc2ccc(CO)cc2)O1,-7%,x,x,1%,x
Cc1sc(NC(=S)NC(=O)c2ccco2)c(C#N)c1C,8%,7%,4µM*,60%,-27%
O=C(O)Cc1c(-c2ccccc2)c2cc(Br)ccc2[nH]c1=O,-7%,-2%,7%,-4%,-18%
Cc1ccc(CNC(=O)c2cn(C)c3ccc(S(=O)(=O)N4CCC(C)CC4)cc3c2=O)cc1,x,-1%,-1%,x,x
CCCCNC(=O)CCCn1c(=O)c2ccccc2n(Cc2ccc(Cl)cc2)c1=O,x,10%,5%,x,x
SMILES,RE007 growth inh,AmpC inh detg,Sm TGR inh,AMA1 RON2 block,AmpC no deterg
Cn1cccc1/C=N/N1CCN(c2ccccc2)CC1,-21%,9%,45µM*,u,-16%[11.4 µM]
CC(C)=CCC/C(C)=C/CC/C(C)=N/O,8%,-5%,-7%,0%,-10%
CCn1c(-c2cc(-c3cc(C)ccc3C)nc3ccccc23)n[nH]c1=S,-6%,u,18%,1%,-3%
COc1ccc(CCNC(=O)c2ccc(-c3ccc([N+](=O)[O-])cc3)o2)cc1OC,-7%,2%,40µM*,-25%,-29%
CCCCN1C(=O)c2[nH]nc(-c3ccccc3O)c2C1c1cc(Br)c(O)c(OC)c1 (centres undefined),x,5%,56µM*,x,x
Cc1ccc(CS(=O)(=O)c2ncc(Cl)c(C(=O)Nc3nnc(C(C)C)s3)n2)cc1,11%,u,18µM*,60%,-32%
CC1(C)CC(CCNC(=O)CCl)(c2ccccc2)CCO1 (centres undefined),-3%,-5%,45µM*,5%,18%
Cc1ccc(CCNC(=O)CCS(=O)(=O)c2cc3c(cc2Cl)NC(=O)CO3)cc1,x,23%,2%,x,x
COc1cccc(CC2(CO)CCCN(Cc3ccc(-c4ccco4)cc3)C2)c1 (centres undefined),1%,6%,18µM*,-27%,18%
Cc1cccc(/C=C/C(=O)c2ccc([N+](=O)[O-])o2)c1,7%,0%,1.6µM*,-4%,-12%
CCCOc1cccc(C2c3c(oc4ccc(F)cc4c3=O)C(=O)N2Cc2ccc3c(c2)OCO3)c1 (centres undefined),x,17%,-5%,x,x
O=C(O)c1ccc(-c2cccc([N+](=O)[O-])c2)o1,-14%,-3%,35µM*,-17%,-11%
COc1ccccc1C(=O)N1CCC(c2c[nH]c3ccccc23)(c2c[nH]c3ccccc23)CC1,x,18%,6%,x,x
Cc1ccc(C(=O)N/C(=C/c2ccco2)C(=O)Nc2cccc(C(=O)O)c2)cc1,-11%,-11%,45µM*,6%,-25%
CCn1ncc(Br)c1C(=O)Nc1ccccc1C(F)(F)F,-12%,1%,2%,-1%,1%
Cn1nc(C(=O)Nc2ccc(Cl)cc2)cc1C(=O)Nc1ccc(Cl)cc1,-7%,u,0%,3%,-2%
CN(C)/C=C/C(=O)c1ccc(-n2cccc2)cc1,u,u,-14%,-21%,-43%
Cc1ccc(/C=c2/sc3nnc(-c4ccccc4Cl)n3c2=O)o1,6%,u,40µM*,-5%,-31%
COCCCN(C(=O)c1ccco1)c1nc(-c2cc(OC)ccc2OC)cs1,11%,-9%,89µM*,-15%,-9%

# Screening data from PubChem.
